Only some compounds are listed: those with a hit (about 3% of all), similar ones and a draw of the others.
TrxR1 substrate – qHTS Assay for Substrates of Mammalian Selenoprotein Thioredoxin Reductase 1 (TrxR1): qHTS. Thioredoxin reductase 1, cytoplasmic (Rattus norvegicus), O89049. purified TrxR1 substrate turnover, NADPH consumption readout. Potency, µM (titrated, usually from 114 µM), for inactives: top-dose activity change, negative = substrate turnover. 390,000 compounds, 0.01% hits. AID 588456, 2011; further: on the % scale 0 is the no-effect control and ±100 the full control effect; nearly all actives have a fitted effect of over 50% in size
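Rat TrxR1, dispensed at 90 nM, was prereduced with 400 uM NADPH (final) for 5 min at ~22 deg C, then incubated with compound 15 min before 400 uM selenite. A first-read NADPH fluorescence drop versus no-compound background flagged substrates.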
rTrxR1 inhibitor – qHTS Assay for Inhibitors of Mammalian Selenoprotein Thioredoxin Reductase 1 (TrxR1): qHTS. Thioredoxin reductase 1, cytoplasmic (Rattus norvegicus), O89049. recombinant rTrxR1, NADPH fluorescence consumption, selenite substrate. Potency, µM (highest dose often 114 µM), without a hit: at the highest dose activity change, negative = inhibition, most hits filed as inhibitors. 390,000 compounds, 1% hits; further: on the % scale 0 is the no-effect control and ±100 the full control effect; nearly all actives have a fitted effect of over 65% in size
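Rat TrxR1 (90 nM in the dispensed reagent) was pre-reduced with 400 uM NADPH for 5 min at room temperature, then incubated with compound for 15 min. After 400 uM selenite was added, NADPH fluorescence (Ex 340/Em 450 nm) was followed for 8 min.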
Nrf2 inh – Nrf2 qHTS screen for inhibitors. 360,000 compounds, 2.1% hits. AID 504444, 2011. Potency, µM (highest dose often 46 µM), inactives show top-dose activity change, negative = inhibition, hits mostly inhibitors. A549 ARE-Fluc reporter, luciferase luminescence, 18-24 h; further: on the % scale 0 is the no-effect control and ±100 the full control effect; nearly all actives have a fitted effect of over 60% in size
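Quantitative HTS in A549 cells stably bearing an antioxidant response element-firefly luciferase construct. Inhibition of Nrf2-driven transcription was scored by luminescence after 18-24 h of compound exposure at 37 °C.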
GALK inhibitor – qHTS Assay for Inhibitors of Human Galactokinase (GALK); Potency, µM (titrated, usually from 57.5 µM), without a hit: at the top dose activity change, negative = inhibition, most hits filed as inhibitors; P51570; 270,000 compounds, 0.007% hits; Purified GALK, Kinase-Glo residual ATP luminescence; further: on the % scale 0 is the no-effect control and ±100 the full control effect
Target sequence (P51570 whole entry, looked up): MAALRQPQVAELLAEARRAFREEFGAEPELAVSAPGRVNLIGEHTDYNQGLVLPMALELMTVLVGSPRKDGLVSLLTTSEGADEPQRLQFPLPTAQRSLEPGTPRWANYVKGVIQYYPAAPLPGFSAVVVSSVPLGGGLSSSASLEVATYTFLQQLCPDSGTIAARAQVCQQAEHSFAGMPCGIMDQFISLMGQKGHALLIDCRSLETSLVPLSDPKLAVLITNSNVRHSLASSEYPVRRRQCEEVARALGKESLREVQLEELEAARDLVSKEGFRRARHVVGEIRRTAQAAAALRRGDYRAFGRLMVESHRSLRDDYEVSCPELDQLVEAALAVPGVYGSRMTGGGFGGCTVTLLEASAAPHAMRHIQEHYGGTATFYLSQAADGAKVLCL
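Compounds were pin-transferred into ATP buffer (35 uM final), then GALK plus galactose (5 nM, 100 uM final) was added. After 1 h at room temperature, Kinase-Glo Plus was added and luminescence read after 10 min.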
A549 viability – Nrf2 qHTS screen for inhibitors: counterscreen for cytotoxicity; A549 ARE-Fluc cells, CellTiter-Fluor viability, 18-24 h; AID 504648, 2011; Potency, µM (doses to about 46 µM), inactives show top-dose activity change, negative = cytotoxicity, actives largely listed as inhibitors; 390,000 compounds, 0.16% hits; further: on the % scale 0 is the no-effect control and ±100 the full control effect
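Cytotoxicity counterscreen: CellTiter-Fluor fluorescence was measured in A549 ARE_Fluc cells after 18-24 h of compound exposure in a concentration series. The subsequent BugLite luminescent read reports ARE-luciferase activity.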
Nrf2 activator – qHTS of Nrf2 Activators; Potency, µM (top dose mostly 46.1 µM), for the others: at the highest dose activation, actives largely listed as activators; AREc32 ARE-luciferase reporter (MCF7-derived line), luminescence, 24 h; 410,000 compounds, 0.31% hits; further: % of control where 0% means no effect; nearly all actives have a fitted effect of over 65% in size
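Cells of the AREc32 ARE-luciferase line are plated in OPTI-MEM containing 5% FBS and left overnight at 37 deg C. Compounds are pinned in, incubation continues 24 hr, and firefly luciferase signal is then measured.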
* marks the source's active call; other numbers are inactive results; ? = inconclusive; nt = not tested or not shown; [ ] = remark or other dose. The call rests on the fitted dose curve; in most records, active means well fitted curve in the direction sought with a large enough effect; inconclusive means small, poorly fitted or top-dose-only effect, or another doubt; inactive means no such curve, though single readings can be large; an effect the other way counts as inactive or inconclusive. Potency means the concentration at half of the fitted maximal effect.

SMILES	TrxR1 substrate	rTrxR1 inhibitor	Nrf2 inh	GALK inhibitor	A549 viability	Nrf2 activator
COc1ccc(OC)c(S(=O)(=O)NCc2cccn2Cc2cccc(C)c2)c1	5%[57.1 µM]	10%[57.1 µM]	nt	nt	?	0%
Cn1cnc(S(=O)(=O)N2CCC(C(=O)N3CCN(c4ccccc4F)CC3)CC2)c1	2%[57.1 µM]	18%[57.1 µM]	nt	nt	4%	-1%
CC(=O)Nc1ccc(NC(=O)c2ccc(S(=O)(=O)N(C)c3ccccc3)cc2)cc1	0%	9%	-22%	nt	1%	0%
Cc1nc(-c2ccccc2)cc(N2CCCC2)n1	3%	11%	8%	-2%	-4%	?
CCc1nnc(NC(=O)c2nc(S(=O)(=O)Cc3cccc(C)c3)ncc2Cl)s1	-3%	40µM*	23µM*	-3%	?	-2%
CC(C)(C)n1ncc2c(=O)n(Cc3cccc(-c4ccccc4)c3)cnc21	-3%	2%	nt	nt	nt	nt
CCC1=Nc2cc(C(=O)NCc3ccccc3Cl)ccc2Sc2ccc(C)cc21	6%[57.1 µM]	16%[57.1 µM]	nt	nt	-11%	0%
COc1ccccc1-c1nnc(NC(=O)CCS(=O)(=O)c2ccccc2)o1	-8%	?	-13%	-10%	-2%	?
CC(C)(C)C1CCc2c(sc(NC(=O)CSc3ncn[nH]3)c2C#N)C1 (centres undefined)	4%[57.1 µM]	12%[57.1 µM]	?	-1%	?	-1%
Cc1sc2nc(C(C)C)nc(SCC(=O)N3CCN(C(=O)c4ccco4)CC3)c2c1C	0%[57.1 µM]	16µM*	?	-6%	9%	2%
O=c1c2ccccc2nc2n1C(CSCc1ccc(Cl)cc1)CS2 (centres undefined)	7%[57.1 µM]	12%[57.1 µM]	nt	-1%	-23%	0%
CN(C)c1cccc(S(=O)(=O)N2CCCN(S(=O)(=O)c3ccc4c(c3)OCCO4)CC2)c1	nt	nt	-12%	nt	1%	nt
CS(=O)(=O)c1ccc(S(=O)CC(=O)Oc2ccc(Cl)cc2)c([N+](=O)[O-])c1 (centres undefined)	4%[57.1 µM]	1.8µM*	?	-1%	?	?
Cc1cc(C(=O)CSc2ncnc3ccccc23)c(C)n1C1CC1	-20%	-23%	-16%	nt	0%	5%
O=C1CCCN2N=C(SCC(=O)Nc3cccc(C(F)(F)F)c3)SC2=N1	4%	31%	16µM*	0%	0%	6%
O=C(Cn1c(=O)n(Cc2ccc(C(=O)NCc3ccc4c(c3)OCO4)cc2)c(=O)c2ccccc21)Nc1cccc(Cl)c1	0%	12%	-23%	nt	2%	-1%
COc1ccc(NC(=O)c2c(N)no[n+]2[O-])cc1	-3%	25%[57.1 µM]	?	10%	?	9%
NC(=O)C1CCN(c2ccc(S(=O)(=O)N3CCC(Cc4ccccc4)CC3)cn2)CC1	9%	13%[57.1 µM]	1.6µM*	13%	-18%	-1%
Cc1ccc(C(=O)NCC(c2cccs2)S(=O)(=O)c2ccccc2)cc1C (centres undefined)	-7%[57.1 µM]	-1%[57.1 µM]	nt	nt	12%	4%
Cc1ccc(F)cc1NC(=O)Cn1c(C)cc(C)c(C#N)c1=O	-1%[57.1 µM]	-4%[57.1 µM]	nt	nt	0%	1%
O=C(O)c1cccc(-n2cccc2/C=C2\NC(=O)N(Cc3ccc(F)cc3)C2=O)c1	-6%[57.1 µM]	-15%[57.1 µM]	0%	-7%	-7%	2%
CCCCOc1cccc(C(=O)Nc2ccc(S(=O)(=O)Nc3nnc(CC)s3)cc2)c1	-7%	4%	-21%	5%	-2%	0%
Cc1ccc(S(=O)(=O)n2nccc2-c2c(-c3ccccc3)noc2C)cc1	-4%[57.1 µM]	18%[57.1 µM]	18µM*	nt	-2%	0%
CCC(C(=O)NC1CCCCC1)N(Cc1cccs1)C(=O)CCC(=O)Nc1cc(C)on1 (centres undefined)	3%[57.1 µM]	4%[57.1 µM]	8.2µM*	11%	-14%	0%
O=C(O)c1cccc(-n2cccc2/C=C\[N+](=O)[O-])c1	-4%[57.1 µM]	?	-1%	1%	-1%	0%
SMILES	TrxR1 substrate	rTrxR1 inhibitor	Nrf2 inh	GALK inhibitor	A549 viability	Nrf2 activator
CCN(CCC#N)c1ccc(/C=C/c2ccnc3ccccc23)cc1	-4%	14%	nt	nt	nt	nt
COc1ccc(OC2C(=O)N(Cc3ccc4c(c3)OCO4)C2c2cccs2)cc1 (centres undefined)	-5%	2%	13µM*	-3%	-26%	2%
Cc1[nH]c2ccccc2c1C(c1ccncc1)N1CCC(C)CC1 (centres undefined)	-5%	-45%	-3%	6%	2%	3%
CC(C)(O)c1cc2ccc(C#Cc3ccsc3)cc2c(=O)o1	24%[57.1 µM]	-36%	14%	nt	1%	5µM*
Cc1ccc(C)c(N2CCN(C(=O)C3CCN(c4nc5ccc(C)cc5[nH]4)CC3)CC2)c1	6%[57.1 µM]	14%[57.1 µM]	nt	nt	?	0%
COC(=O)C(NNc1ccc(F)cc1)(NC(=O)c1ccccc1)C(F)(F)F (centres undefined)	-9%	-20%	23µM*	0%	-3%	1%
Cc1ccc(S(=O)(=O)c2cc3ccccc3oc2=O)cc1	12%[57.1 µM]	-1%[57.1 µM]	-14%	4%	-1%	5.6µM*
CC(=O)NC(CC(=O)OCC(=O)N1CCN(S(=O)(=O)c2ccc(C)cc2C)CC1)c1ccccc1 (centres undefined)	0%	12%	21µM*	nt	4%	1%
O=C(c1ccco1)N1CCCC(c2nc(-c3ccc(S(=O)(=O)NCc4ccccc4)cc3)no2)C1 (centres undefined)	12%	25%	10µM*	-1%	-11%[1.84 µM]	-1%
CCN(Cc1ccccc1)C(=O)Cn1c(=O)cc(C)c2c(C)nn(-c3cccc(F)c3)c21	3%[57.1 µM]	10%[57.1 µM]	21µM*	nt	-22%	-1%
COc1ccc(NC2=C(Cl)C(=O)N(c3ccccc3)C2=O)c(OC)c1	2%	13µM*	1%	-2%	-2%	14%
CCN(c1ccc(NC(=O)c2ccc(N3CCCC3=O)cc2)cc1)C(C)C	3%	9%	9.2µM*	nt	-21%	-1%
O=C1CCCC(O)=C1C(C#Cc1ccccc1)C1=C(O)CCCC1=O	-15%	10µM*	-3%	1%	-3%	?
Cc1cc(NCc2ccccn2)nc2ccccc12	16%	21%	5%	0%	-1%	0%
CCS(=O)(=O)c1cccc(C(=O)N2CCN(c3nc4c(C)ccc(Cl)c4s3)CC2)c1	2%	20%	12µM*	nt	-18%	-1%
CCOc1ccc(OCC)c(NC(=O)CSc2nc3c(c(=O)n(C)c(=O)n3C)n2C)c1	nt	nt	nt	-1%	nt	nt
COc1ccc(-c2noc(CCC(=O)Nc3cccc(C)c3)n2)cc1	7%[57.1 µM]	15%[57.1 µM]	?	-3%	-21%	0%

Compound activity as filed in PubChem.
